log2 fold change data for 38 targets are collected here from the supplement of paper PMC10849652.

About 7,900 targets were measured; listed, in parts, are those with a hit and a random draw of the rest. About 0.6% of all pairs of compound and target were hits.

Sequence of UniProt Q96RV3 (Q96RV3 whole entry, looked up): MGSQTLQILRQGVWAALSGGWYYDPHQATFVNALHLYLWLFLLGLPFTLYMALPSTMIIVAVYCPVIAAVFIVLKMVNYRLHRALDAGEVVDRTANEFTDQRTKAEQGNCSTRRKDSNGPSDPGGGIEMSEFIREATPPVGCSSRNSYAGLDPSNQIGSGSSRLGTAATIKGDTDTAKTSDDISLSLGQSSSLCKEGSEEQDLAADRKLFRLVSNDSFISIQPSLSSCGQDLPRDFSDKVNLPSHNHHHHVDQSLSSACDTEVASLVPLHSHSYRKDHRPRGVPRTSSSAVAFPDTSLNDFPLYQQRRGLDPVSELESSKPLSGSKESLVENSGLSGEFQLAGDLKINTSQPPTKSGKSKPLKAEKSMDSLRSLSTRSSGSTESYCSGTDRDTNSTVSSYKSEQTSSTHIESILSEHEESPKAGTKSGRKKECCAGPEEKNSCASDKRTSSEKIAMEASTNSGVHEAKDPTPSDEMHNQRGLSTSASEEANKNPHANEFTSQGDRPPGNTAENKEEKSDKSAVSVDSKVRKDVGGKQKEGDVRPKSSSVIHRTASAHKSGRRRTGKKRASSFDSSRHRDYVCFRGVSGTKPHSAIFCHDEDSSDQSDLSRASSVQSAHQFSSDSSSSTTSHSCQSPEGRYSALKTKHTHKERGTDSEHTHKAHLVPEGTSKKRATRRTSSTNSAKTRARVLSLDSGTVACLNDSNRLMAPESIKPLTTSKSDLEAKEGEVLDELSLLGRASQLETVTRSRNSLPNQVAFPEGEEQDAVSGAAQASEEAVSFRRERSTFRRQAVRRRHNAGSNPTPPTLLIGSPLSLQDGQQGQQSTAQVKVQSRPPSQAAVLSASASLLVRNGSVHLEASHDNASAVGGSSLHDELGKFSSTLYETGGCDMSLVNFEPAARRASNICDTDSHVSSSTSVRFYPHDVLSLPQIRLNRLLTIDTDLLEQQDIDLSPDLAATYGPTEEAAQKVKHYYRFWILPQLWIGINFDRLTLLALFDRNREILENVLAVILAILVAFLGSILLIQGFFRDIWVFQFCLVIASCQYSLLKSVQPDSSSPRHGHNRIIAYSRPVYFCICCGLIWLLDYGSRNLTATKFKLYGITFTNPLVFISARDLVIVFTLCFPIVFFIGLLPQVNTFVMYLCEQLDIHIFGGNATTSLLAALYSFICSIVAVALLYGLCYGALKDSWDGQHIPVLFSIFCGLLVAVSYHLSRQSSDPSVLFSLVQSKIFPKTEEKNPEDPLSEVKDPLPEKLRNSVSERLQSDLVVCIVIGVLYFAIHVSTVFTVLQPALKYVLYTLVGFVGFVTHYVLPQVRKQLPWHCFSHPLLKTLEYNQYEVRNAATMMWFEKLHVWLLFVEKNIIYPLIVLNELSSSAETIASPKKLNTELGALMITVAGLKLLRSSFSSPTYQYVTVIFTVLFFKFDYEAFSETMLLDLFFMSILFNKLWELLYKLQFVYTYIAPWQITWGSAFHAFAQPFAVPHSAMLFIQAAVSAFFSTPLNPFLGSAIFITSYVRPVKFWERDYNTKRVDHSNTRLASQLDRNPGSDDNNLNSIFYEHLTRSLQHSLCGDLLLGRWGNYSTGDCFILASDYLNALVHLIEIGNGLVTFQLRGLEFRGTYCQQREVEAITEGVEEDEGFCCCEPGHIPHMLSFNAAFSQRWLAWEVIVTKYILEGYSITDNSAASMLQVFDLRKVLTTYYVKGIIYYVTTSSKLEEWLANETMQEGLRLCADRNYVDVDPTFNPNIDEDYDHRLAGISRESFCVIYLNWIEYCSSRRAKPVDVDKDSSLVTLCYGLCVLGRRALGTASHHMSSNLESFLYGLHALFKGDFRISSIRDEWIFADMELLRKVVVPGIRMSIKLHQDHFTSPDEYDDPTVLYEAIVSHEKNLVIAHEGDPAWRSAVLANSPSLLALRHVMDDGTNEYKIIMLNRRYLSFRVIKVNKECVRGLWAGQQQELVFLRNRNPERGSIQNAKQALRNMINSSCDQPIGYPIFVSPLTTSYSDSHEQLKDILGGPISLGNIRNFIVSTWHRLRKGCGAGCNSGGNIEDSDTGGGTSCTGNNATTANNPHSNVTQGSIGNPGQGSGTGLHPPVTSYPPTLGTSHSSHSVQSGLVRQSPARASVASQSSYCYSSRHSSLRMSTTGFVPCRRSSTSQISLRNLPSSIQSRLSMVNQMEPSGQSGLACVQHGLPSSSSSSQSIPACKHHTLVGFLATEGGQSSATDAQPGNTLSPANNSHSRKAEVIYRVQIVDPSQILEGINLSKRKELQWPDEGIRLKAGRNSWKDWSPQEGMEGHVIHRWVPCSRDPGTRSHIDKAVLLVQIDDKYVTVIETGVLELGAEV
Sequence of UniProt Q15121 (Q15121 whole entry, looked up): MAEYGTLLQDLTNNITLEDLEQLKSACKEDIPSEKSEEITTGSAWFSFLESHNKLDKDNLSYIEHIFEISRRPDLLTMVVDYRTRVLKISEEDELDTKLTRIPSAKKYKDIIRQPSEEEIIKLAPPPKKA
Sequence of UniProt Q8N165 (Q8N165 whole entry, looked up): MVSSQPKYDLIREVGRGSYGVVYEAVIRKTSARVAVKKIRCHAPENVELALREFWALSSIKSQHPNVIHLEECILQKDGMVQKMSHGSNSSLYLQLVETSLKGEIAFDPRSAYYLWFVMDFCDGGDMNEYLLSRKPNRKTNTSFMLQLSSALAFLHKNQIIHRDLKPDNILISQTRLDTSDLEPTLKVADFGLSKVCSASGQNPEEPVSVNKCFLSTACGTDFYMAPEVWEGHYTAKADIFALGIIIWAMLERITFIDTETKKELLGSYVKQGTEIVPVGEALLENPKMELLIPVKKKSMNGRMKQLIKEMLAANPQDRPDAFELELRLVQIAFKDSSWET
Sequence of UniProt O00233 (O00233 whole entry, looked up): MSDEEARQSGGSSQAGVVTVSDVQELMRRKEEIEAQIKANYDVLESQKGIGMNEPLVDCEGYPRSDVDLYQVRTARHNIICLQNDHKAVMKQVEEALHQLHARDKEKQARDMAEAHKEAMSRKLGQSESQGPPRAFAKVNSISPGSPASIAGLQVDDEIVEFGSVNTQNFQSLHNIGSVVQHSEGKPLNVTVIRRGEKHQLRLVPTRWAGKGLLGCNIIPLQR
Sequence of UniProt Q8NCC3 (Q8NCC3 whole entry, looked up): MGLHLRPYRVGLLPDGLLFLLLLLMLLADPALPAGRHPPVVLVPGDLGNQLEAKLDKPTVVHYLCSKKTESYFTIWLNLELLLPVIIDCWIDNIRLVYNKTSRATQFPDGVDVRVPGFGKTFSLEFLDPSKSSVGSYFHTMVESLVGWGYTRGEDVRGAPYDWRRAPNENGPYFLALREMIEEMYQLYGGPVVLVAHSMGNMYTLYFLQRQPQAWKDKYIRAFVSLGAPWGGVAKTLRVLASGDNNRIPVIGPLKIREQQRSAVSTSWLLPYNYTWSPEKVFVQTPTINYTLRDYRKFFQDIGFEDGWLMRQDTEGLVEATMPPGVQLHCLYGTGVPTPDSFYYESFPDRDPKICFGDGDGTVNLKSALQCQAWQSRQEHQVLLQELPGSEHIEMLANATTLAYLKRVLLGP
Sequence of UniProt P42338 (P42338 whole entry, looked up): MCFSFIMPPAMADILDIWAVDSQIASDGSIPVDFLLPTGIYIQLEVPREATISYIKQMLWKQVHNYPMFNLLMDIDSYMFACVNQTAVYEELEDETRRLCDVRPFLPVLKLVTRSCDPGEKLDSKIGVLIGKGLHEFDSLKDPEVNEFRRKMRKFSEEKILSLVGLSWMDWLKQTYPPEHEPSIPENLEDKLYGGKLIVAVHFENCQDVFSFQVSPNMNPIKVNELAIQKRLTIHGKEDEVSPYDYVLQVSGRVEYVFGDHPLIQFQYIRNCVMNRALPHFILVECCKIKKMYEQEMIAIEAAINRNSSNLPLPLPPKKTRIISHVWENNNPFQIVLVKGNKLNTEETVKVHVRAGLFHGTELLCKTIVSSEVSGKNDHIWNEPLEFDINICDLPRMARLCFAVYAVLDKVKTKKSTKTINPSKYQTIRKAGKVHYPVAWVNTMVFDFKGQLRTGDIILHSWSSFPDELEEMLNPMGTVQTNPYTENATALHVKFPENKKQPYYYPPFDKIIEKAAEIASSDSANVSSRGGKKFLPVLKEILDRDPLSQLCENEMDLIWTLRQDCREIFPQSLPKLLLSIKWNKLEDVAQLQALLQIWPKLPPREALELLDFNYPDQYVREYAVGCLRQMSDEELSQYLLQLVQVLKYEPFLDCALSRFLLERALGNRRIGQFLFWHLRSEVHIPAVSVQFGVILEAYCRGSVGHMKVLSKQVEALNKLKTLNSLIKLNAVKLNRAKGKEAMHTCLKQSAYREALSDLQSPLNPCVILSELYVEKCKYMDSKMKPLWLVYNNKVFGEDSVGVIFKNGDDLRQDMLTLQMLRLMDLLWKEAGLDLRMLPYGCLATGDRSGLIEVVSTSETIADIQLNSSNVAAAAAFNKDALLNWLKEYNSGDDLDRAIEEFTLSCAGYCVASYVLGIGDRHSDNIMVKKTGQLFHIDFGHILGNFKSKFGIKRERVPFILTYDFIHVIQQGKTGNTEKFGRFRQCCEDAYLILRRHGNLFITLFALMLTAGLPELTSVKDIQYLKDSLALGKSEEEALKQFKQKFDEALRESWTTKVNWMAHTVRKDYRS
Sequence of UniProt Q92968 (Q92968 whole entry, looked up): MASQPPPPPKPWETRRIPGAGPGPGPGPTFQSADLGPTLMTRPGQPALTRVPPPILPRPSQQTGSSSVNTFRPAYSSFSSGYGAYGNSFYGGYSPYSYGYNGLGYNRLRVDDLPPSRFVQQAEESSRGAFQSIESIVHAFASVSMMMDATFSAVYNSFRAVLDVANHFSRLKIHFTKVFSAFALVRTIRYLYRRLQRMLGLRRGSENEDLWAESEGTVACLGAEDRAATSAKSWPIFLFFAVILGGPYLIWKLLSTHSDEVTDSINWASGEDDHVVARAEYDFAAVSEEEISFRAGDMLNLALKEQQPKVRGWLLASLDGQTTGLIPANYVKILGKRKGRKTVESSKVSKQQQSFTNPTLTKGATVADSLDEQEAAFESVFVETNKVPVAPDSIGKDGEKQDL

Compound in the experiment: c1cn2cc(-c3ccc4cn[nH]c4c3)nc(Nc3ccc(N4CCOCC4)cc3)c2n1 [entospletinib]
In words: log2 fold change, soluble protein after heating vs DMSO (PISA); higher = thermal stabilisation; K562 cells, 10 uM, 30 min; active = over 0.2 and 3.5 SD of the protein, either way, in both replicates (recomputed). Put shortly: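 Soluble protein was defined as the supernatant after 21,000xg for 90 min. It came from K562 cells at 2×10^6 cells/mL given 10 μM compound for 30 min, heated in aliquots for 3 min across 48°C-58°C, pooled, and extracted in PBS with 0.5% NP-40 at 4°C, and was quantified by TMTpro 16plex LC-MS/MS with equalised channel sums. Thermal stability against control samples, from duplicates, is reported as log2 fold change.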
On to POGLUT1 (UniProt Q8NBL1), for which the log2 fold change is 0.06 (inactive).
With PGK2 (UniProt P07205), the log2 fold change was -0.035 (inactive).
For PEX7 (UniProt O00628) the value was -0.01 (inactive).
In the case of PLA2G15 (UniProt Q8NCC3), the log2 fold change was -0.063 (inactive).
With PPP1R12A (UniProt O14974), the log2 fold change was -0.045 (inactive).
Take PJA2 (UniProt O43164): the log2 fold change was -0.009 (inactive).
Regarding PPT2 isoform 3 (UniProt Q9UMR5), the log2 fold change is -0.04 (inactive).
For PEA15 isoform 2 (UniProt Q15121) the value was 0.009 (inactive).
For PTRH2 (UniProt Q9Y3E5) the value was 0.019 (inactive); for PSMC3 (UniProt P17980), 0 (inactive).
For PRMT7 (UniProt Q9NVM4) the value was 0.055 (inactive); for PRKAB1 (UniProt Q9Y478), -0.145 (inactive); for QKI (UniProt Q96PU8), 0.065 (inactive).
Consider PDSS2 (UniProt Q86YH6), for which the log2 fold change is -0.152 (inactive).
Next, PCNX1 (UniProt Q96RV3): 0.179 (inactive); PSMA3 (UniProt P25788): 0.009 (inactive); PRKAA1 isoform 2 (UniProt Q13131): -0.015 (inactive).
For the target PCTP (UniProt Q9UKL6), the log2 fold change was -0.072 (inactive).
As to PIGH (UniProt Q14442), the log2 fold change is -0.034 (inactive).
On to PTPA (UniProt Q15257), for which the log2 fold change was -0.004 (inactive).
For PLK1 (UniProt P53350) the value was -0.022 (inactive); for PNPLA4 (UniProt P41247), 0.003 (inactive).
On to PIK3CB (UniProt P42338), for which the log2 fold change is 0.033 (inactive).
For PDIK1L (UniProt Q8N165) the value was 0.06 (inactive); for PRPF38B (UniProt Q5VTL8), 0.032 (inactive); for PAK4 (UniProt O96013), -0.002 (inactive).
Next, PCK2 (UniProt Q16822): -0.057 (inactive); PEX13 (UniProt Q92968): 0.012 (inactive).
Regarding POLA2 (UniProt Q14181), the log2 fold change is -0.047 (inactive).
Take PRPSAP2 (UniProt O60256): the log2 fold change was -0.008 (inactive).
For PGGHG (UniProt Q32M88) the value was 0.023 (inactive); for PSMD13 (UniProt Q9UNM6), 0.049 (inactive); for PNN (UniProt Q9H307), 0.172 (inactive).
For PPOX (UniProt P50336) the value was 0.028 (inactive); for PURA (UniProt Q00577), 0.176 (inactive); for PCNT (UniProt O95613), 0.14 (inactive).
For PSMD9 (UniProt O00233), the log2 fold change was -0.034 (inactive).
As for PCBP1 (UniProt Q15365), the log2 fold change is -0.042 (inactive).
